Source: PubChem BioAssay (NCI)
About 79,000 compounds went through this panel and 15% of them were active in at least one assay; those are over-represented in the sample as a whole. Active and inactive are the calls of the source. Rule as the data show it: active = growth inhibition above about 70%; inactive = the rest.

Experiment: NCI Yeast Anticancer Drug Screen. Data for the rad14 strain (AID 159);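 also: 0% = growth of vehicle-treated control cultures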
Conditions: S. cerevisiae rad14 strain growth inhibition; at 33.0 µM; stronger effect = higher value
In short: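 DNA repair-defective yeast, compound-exposed; % growth inhibition derived by comparison with vehicle-treated controls.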
With `S=C(S)NN1CCOCC1` the growth inhibition was 42% (inactive). With `COc1cc2c3c(cccc3c1)C(=O)N(CCN(C)C)C2=O` the growth inhibition was -3% (inactive). With `COC(=O)C1=C(C)NC(C)=C(C(=O)OCCCN2CCC(c3ccccc3)(c3ccccc3)CC2)C1c1cccc([N+](=O)[O-])c1` (centres undefined) the growth inhibition was 98% (active). In the case of `c1ccc2c(c1)Oc1cccc3cccc-2c13`, the growth inhibition is reported as 36% (inactive). For `CN(C)CCOc1ccc2c(c1)C/C(=C/c1ncc([N+](=O)[O-])n1C)C2=O`, the growth inhibition was 95% (active). For `Cc1ccc(CCC2=CCCc3c2ccc2ccccc32)cc1`, the growth inhibition was 6% (inactive). In the case of `CNC(=O)OCc1c(COC(=O)NC)c(-c2ccc(Cl)c(Cl)c2)n2c1CCC2`, the growth inhibition is reported as 98% (active). With `Clc1ccccc1C1OC1c1ccccc1Cl` (centres undefined) the growth inhibition was -43% (inactive). With `O=[N+]([O-])c1cc(CCl)ccc1CCl` the growth inhibition was 95% (active). For `O=C1C=CC(=O)c2c(O)c(Nc3ccc(OC(F)(F)F)cc3)c(Cl)c(O)c21`, the growth inhibition was 32% (inactive). In the case of `S=c1[nH]nc(Nc2ccc(Cl)cc2)s1`, the growth inhibition is reported as 46% (inactive). With `Cn1ccnc1Oc1ccc(Cl)cc1` the growth inhibition was 46% (inactive). For `BrCc1cccc2ccc3cccc(CBr)c3c12`, the growth inhibition was -2% (inactive). With `O=C1c2ccccc2-c2nc3ccccc3nc21` the growth inhibition was 15% (inactive). For `CCCCCCCCCCCCCCCCCCNC`, the growth inhibition was -9% (inactive). In the case of `Oc1ccc(NCn2c(=S)sc3ccccc32)cc1`, the growth inhibition is reported as 62% (inactive). In the case of `O=C1C2CC[C@@H]3C(=O)C(Cl)(Cl)[C@@H]3CCC2C1(Cl)Cl` (some centres undefined), the growth inhibition is reported as 13% (inactive). In the case of `CC[n+]1ccc2c(C)c3[nH]c4ccc(O)cc4c3c(C)c2c1`, the growth inhibition is reported as -20% (inactive). In the case of `Cc1ccc(-n2cc(-c3ccc(Cl)cc3)c(C#N)c2N)cc1`, the growth inhibition is reported as -12% (inactive).
